System: MV4-11
Assay: CellTox Green cytotoxicity fluorescence relative to DMSO vehicle (fold of vehicle RFU); higher = more cell death (loss of membrane integrity), active = 2 or more
Experimental: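 Paediatric AML cell lines (MV4-11, CMK, Kasumi-1; 4x10^4 cells/well, 96-well) treated with single compounds from the Selleckchem apoptosis library at 0.01, 0.1 and 1 µM. Cytotoxicity was read with CellTox Green (RFU, Ex 485/Em 520) at 24, 48 and 72 h and normalised to the 0.1% DMSO vehicle. Normalised RFU >= 2 was taken as a successful, cell-killing treatment.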

Measured: CellTox Green cytotoxicity fluorescence

CC1=C(O)C(=O)C=C2C1=CC=C1[C@@]2(C)CC[C@@]2(C)[C@@H]3C[C@](C)(C(=O)O)CC[C@]3(C)CC[C@]12C [Celastrol]
inactive: 0.01 µM, 24 h 0.931 | 0.01 µM, 48 h 0.955 | 0.01 µM, 72 h 0.964 | 0.1 µM, 24 h 0.966 | 0.1 µM, 48 h 0.976 | 0.1 µM, 72 h 1.01 | 1 µM, 24 h 1.29 | 1 µM, 48 h 1.96
active: 1 µM, 72 h 2.21

O=c1[nH]c2ccccc2n1C1CCN(Cc2ccc(-c3[nH]c4cc5ncnc5cc4nc3-c3ccccc3)cc2)CC1
inactive: 0.01 µM, 24 h 1 | 0.01 µM, 48 h 0.995 | 0.01 µM, 72 h 0.956 | 0.1 µM, 24 h 1 | 0.1 µM, 48 h 0.999 | 0.1 µM, 72 h 0.993 | 1 µM, 24 h 1.04 | 1 µM, 48 h 1.1 | 1 µM, 72 h 1.21

O=C(O)C(=O)c1cn(Cc2ccccc2)c2ccc(-c3ccc(OC(F)(F)F)cc3)cc12 [Tiplaxtinin]
inactive: 0.01 µM, 24 h 1.02 | 0.01 µM, 48 h 1.02 | 0.01 µM, 72 h 1.04 | 0.1 µM, 24 h 1.01 | 0.1 µM, 48 h 1.02 | 0.1 µM, 72 h 1.03 | 1 µM, 24 h 0.997 | 1 µM, 48 h 1.01 | 1 µM, 72 h 1

CN[C@@H]1C[C@H]2O[C@@](C)([C@@H]1OC)n1c3ccccc3c3c4c(c5c6ccccc6n2c5c31)C(=O)NC4 [Staurosporine]
inactive: 0.01 µM, 24 h 0.985 | 0.01 µM, 48 h 1.41 | 0.01 µM, 72 h 1.83 | 0.1 µM, 24 h 1.01 | 0.1 µM, 48 h 1.48 | 0.1 µM, 72 h 1.96 | 1 µM, 24 h 1.36
active: 1 µM, 48 h 2.34 | 1 µM, 72 h 2.42

Cn1c(COP(=O)(NCCBr)NCCBr)cnc1[N+](=O)[O-]
inactive: 0.01 µM, 24 h 0.981 | 0.01 µM, 48 h 0.971 | 0.01 µM, 72 h 0.974 | 0.1 µM, 24 h 0.97 | 0.1 µM, 48 h 0.983 | 0.1 µM, 72 h 1.04 | 1 µM, 24 h 0.97 | 1 µM, 48 h 1.38
active: 1 µM, 72 h 2.79

Source: the supplement of paper PMC7595190
